The source made the active and inactive calls. The calls were made as follows: active = hit-call score of the fitted dose curve at least 0.9, where 1 is the maximum; inactive = score below 0.9.
What was measured:
[1] = APR_HepG2_NuclearSize_72hr: Apredica 72-hour HepG2 Assay for Nuclear Size (AID 2282925); conditions: high-content imaging, actives raise or lower the signal
Outline: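 Nuclear size was read by high-content imaging of Hoechst 33342 stain after formaldehyde fixation. Compounds ran 72 h on HepG2 at 0.39 to 200 uM, with final DMSO 0.5% v/v. Curves fitted both directions relative to DMSO control.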

[2] = ATG_CRE_CIS: Attagene CIS-FACTORIAL HepG2 Assay for human cAMP Responsive Element (CRE) binding protein 3 (AID 2282926); conditions: HepG2 CRE cis-reporter, Attagene multiplexed mRNA; actives raise or lower the signal
Outline: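 Liver-derived HepG2, transfected with a CRE-containing reporter panel, exposed 24 h; transcript levels sized and quantified by capillary electrophoresis of labelled amplicons; signal changes either way referenced to vehicle.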

[3] = target: CCAAT/enhancer-binding protein beta (Homo sapiens) (UniProt P17676); test: ATG_C_EBP_CIS: Attagene CIS-FACTORIAL HepG2 Assay for human CCAAT/Enhancer Binding Protein (C/EBP) beta (AID 2282927); conditions: HepG2 Attagene cis-factorial transcription factor reporter; actives raise or lower the signal
CCAAT/enhancer-binding protein beta (Homo sapiens), sequence (P17676 whole entry, looked up, the tested form may be a part): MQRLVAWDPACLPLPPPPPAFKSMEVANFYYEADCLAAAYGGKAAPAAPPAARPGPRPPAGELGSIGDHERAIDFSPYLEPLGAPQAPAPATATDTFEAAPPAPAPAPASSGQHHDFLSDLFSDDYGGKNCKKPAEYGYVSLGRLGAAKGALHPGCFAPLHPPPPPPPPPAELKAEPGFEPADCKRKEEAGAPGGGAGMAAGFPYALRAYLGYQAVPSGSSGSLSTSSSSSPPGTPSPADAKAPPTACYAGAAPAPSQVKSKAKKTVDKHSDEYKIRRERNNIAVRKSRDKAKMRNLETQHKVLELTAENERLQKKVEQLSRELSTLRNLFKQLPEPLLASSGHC
Outline: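 Endogenous C/EBPb-driven reporter transcripts measured in transfected human HepG2 cells at 24 h via RT-PCR and capillary electrophoresis of labelled fragments. Activity fitted in both directions relative to DMSO baseline.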

[4] = ATG_CMV_CIS: Attagene CIS-FACTORIAL HepG2 Assay for human CMV (Internal Marker) (AID 2282928); conditions: HepG2 CMV promoter reporter, transcription factor profiling; actives raise or lower the signal;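 also: endpoint acts as a background internal control marker rather than a target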
Outline: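 24 h chemical treatment, HepG2 with transient multi-reporter transfection; RNA → oligo(dT) RT → PCR → 6-FAM extension → HpaI digest → CE fluorescence. Bidirectional fit, DMSO negative control.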

[5] = ATG_DR4_LXR_CIS: Attagene CIS-FACTORIAL HepG2 Assay for human Liver X Receptor (LXR), DR4 submotif (AID 2282929); conditions: HepG2 Attagene DR4 cis-reporter, mRNA transcription; actives raise or lower the signal
Outline: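 HepG2 cells were transiently transfected with multiple cis-regulated reporter units and dosed for 24 hours. The DR4 reporter mRNA was quantified by RT-PCR, 6-FAM labelling and capillary electrophoresis. Bidirectional fits used DMSO as baseline.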

[6] = target: Aryl hydrocarbon receptor (Homo sapiens) (UniProt P35869); test: ATG_Ahr_CIS: Attagene CIS-FACTORIAL HepG2 Assay for human Aryl Hydrocarbon Receptor (Ahr) (AID 2282930); conditions: HepG2 AhR cis-factorial reporter transcription; actives raise or lower the signal
Aryl hydrocarbon receptor (Homo sapiens), sequence (P35869 whole entry, looked up): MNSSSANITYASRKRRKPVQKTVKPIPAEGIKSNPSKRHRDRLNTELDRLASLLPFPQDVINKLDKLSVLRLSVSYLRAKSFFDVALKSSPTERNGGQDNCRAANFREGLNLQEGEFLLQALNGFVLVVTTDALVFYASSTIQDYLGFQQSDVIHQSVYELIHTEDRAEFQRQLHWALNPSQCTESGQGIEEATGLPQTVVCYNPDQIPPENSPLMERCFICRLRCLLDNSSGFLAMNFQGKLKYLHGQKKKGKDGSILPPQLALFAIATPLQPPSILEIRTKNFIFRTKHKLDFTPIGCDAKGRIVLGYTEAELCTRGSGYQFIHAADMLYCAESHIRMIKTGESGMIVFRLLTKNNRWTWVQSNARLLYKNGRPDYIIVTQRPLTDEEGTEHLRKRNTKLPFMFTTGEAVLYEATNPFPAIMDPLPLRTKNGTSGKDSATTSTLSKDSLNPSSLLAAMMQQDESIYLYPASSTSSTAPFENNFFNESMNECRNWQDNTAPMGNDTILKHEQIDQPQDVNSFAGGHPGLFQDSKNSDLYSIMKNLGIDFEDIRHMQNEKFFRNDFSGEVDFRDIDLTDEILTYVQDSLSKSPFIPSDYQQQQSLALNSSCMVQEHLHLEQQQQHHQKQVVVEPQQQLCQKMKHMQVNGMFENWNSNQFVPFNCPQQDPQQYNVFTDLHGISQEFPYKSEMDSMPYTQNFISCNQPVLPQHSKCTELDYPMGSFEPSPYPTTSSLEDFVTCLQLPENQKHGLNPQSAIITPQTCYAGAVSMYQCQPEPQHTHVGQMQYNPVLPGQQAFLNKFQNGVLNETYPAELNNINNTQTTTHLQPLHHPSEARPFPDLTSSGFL
Outline: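 Reporter mRNA levels, quantified by RT-PCR and fluorescent capillary electrophoresis, reflect endogenous AhR transcriptional activity in HepG2 cells carrying transfected cis-promoter reporter constructs. Readout at 24 h post-dose; gain or loss fitted against DMSO baseline.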

[7] = ATG_AP_1_CIS: Attagene CIS-FACTORIAL HepG2 Assay for human Activator Protein 1 (AP-1) (AID 2282931); conditions: HepG2 Attagene cis-factorial AP-1 reporter mRNA; actives raise or lower the signal
Outline: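 HepG2 cells transiently transfected with cis-element-driven reporter transcription units, dosed for 24 hours. Reporter mRNA measured by RT-PCR, 6-FAM labelling, HpaI digestion and capillary electrophoresis. Bidirectional fitting against DMSO baseline.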

[8] = ATG_AP_2_CIS: Attagene CIS-FACTORIAL HepG2 Assay for human Activator Protein 2 (AP-2) (AID 2282932); conditions: HepG2 AP-2 cis-reporter, Attagene transcription factor profiling; actives raise or lower the signal
Outline: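 Endogenous transcription factor activity is reported through transfected multiplex reporter constructs in HepG2, after 24 h of compound exposure. Transcripts were quantified by RT-PCR and capillary electrophoresis of fluorescent fragments. Bidirectional fit against DMSO.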

[9] = ATG_BRE_CIS: Attagene CIS-FACTORIAL HepG2 Assay for human Bone Morphogenetic Protein (BMP) Response Element (BRE) (AID 2282933); conditions: HepG2 BMP response element reporter, Attagene transcription factor profiling; actives raise or lower the signal
Outline: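 Endogenous transcription factor activity at a BMP response element was monitored in transfected HepG2 cells 24 h after dosing. Fluorescent RT-PCR products were resolved by capillary electrophoresis, and activity was fitted in both directions versus DMSO.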

[10] = target: Retinoic acid receptor alpha (Homo sapiens) (UniProt P10276); test: ATG_DR5_RAR_CIS: Attagene CIS-FACTORIAL HepG2 Assay for human Retinoic Acid Receptor Alpha (RARE), DR5 submotif (AID 2282934); conditions: HepG2 Attagene cis-factorial RARE DR5 reporter, mRNA; actives raise or lower the signal
Retinoic acid receptor alpha (Homo sapiens), sequence (P10276 whole entry, looked up): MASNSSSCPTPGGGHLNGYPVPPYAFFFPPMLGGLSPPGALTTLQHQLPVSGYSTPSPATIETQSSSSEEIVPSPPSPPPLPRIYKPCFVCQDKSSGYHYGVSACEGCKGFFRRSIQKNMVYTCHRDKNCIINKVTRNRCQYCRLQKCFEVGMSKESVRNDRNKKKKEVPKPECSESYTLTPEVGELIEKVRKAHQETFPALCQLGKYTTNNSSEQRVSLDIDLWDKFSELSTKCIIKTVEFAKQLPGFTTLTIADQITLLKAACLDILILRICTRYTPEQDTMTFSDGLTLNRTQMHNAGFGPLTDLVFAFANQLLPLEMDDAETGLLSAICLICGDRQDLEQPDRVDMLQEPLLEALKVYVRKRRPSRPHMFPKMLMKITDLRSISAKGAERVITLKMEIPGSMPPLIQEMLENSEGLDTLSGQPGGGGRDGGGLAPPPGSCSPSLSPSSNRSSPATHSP
Outline: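 Reporter transcripts from a DR5-regulated unit, measured via RT-PCR plus capillary electrophoresis, reflect endogenous RAR activity in transiently transfected human HepG2 liver cells. Exposure lasted 24 h; gain or loss of signal scored against DMSO.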

[11] = target: Transcription factor E2F1 (Homo sapiens) (UniProt Q01094); test: ATG_E2F_CIS: Attagene CIS-FACTORIAL HepG2 Assay for human E2F Transcription Factor 1 (AID 2282935); conditions: HepG2 Attagene cis-reporter, E2F reporter RNA transcripts; actives raise or lower the signal
Transcription factor E2F1 (Homo sapiens), sequence (Q01094 whole entry, looked up): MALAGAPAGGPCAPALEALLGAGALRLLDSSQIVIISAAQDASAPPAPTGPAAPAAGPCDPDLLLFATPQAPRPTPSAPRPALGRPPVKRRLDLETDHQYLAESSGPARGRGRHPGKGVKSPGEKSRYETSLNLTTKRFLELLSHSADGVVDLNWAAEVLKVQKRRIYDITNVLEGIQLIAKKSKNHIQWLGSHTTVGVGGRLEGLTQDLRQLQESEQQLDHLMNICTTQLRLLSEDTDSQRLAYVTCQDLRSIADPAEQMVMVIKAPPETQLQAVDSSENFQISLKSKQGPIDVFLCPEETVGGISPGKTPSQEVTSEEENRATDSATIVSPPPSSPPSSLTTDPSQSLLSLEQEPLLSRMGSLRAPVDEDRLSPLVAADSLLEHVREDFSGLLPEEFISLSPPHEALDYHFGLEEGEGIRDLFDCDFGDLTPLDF
Outline: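 Gain or loss of reporter transcript, fitted against DMSO, reflects E2F1-driven transcription. Transiently transfected HepG2 dosed 24 h before RNA isolation. Quantified by fluorescent RT-PCR products separated by capillary electrophoresis.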

[12] = ATG_E_Box_CIS: Attagene CIS-FACTORIAL HepG2 Assay for human Enhancer Box (E-box) (AID 2282936); conditions: HepG2 E-box cis-reporter transcription, actives raise or lower the signal
Outline: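 E-box-driven reporter transcripts measured in transiently transfected HepG2 after 24 h exposure: RNA reverse-transcribed, PCR-amplified, fluorescently labelled, digested and resolved by capillary electrophoresis. Gain or loss relative to DMSO.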

[13] = ATG_M_61_CIS: Attagene CIS-FACTORIAL HepG2 Assay for M61 Transcription Factor (Internal Marker) (AID 2282937); conditions: HepG2 Attagene CIS-FACTORIAL M61 internal marker reporter; actives raise or lower the signal
Outline: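 HepG2 cells transiently transfected with multiplexed cis-promoter reporter units reporting endogenous transcription factor activity, measured 24 h after dosing. Reporter mRNA quantified by RT-PCR and capillary electrophoresis; bidirectional fit against DMSO baseline.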

[14] = ATG_EGR_CIS: Attagene CIS-FACTORIAL HepG2 Assay for human Early Growth Response 1 (EGR1) (AID 2282938); conditions: HepG2 Attagene CIS-FACTORIAL EGR reporter mRNA; actives raise or lower the signal
Outline: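 HepG2 cells transiently transfected with cis-element-driven multiplexed reporter units, dosed for 24 h. EGR1-element reporter mRNA quantified by RT-PCR, 6-FAM labelling, HpaI digestion and capillary electrophoresis; bidirectional fit versus DMSO.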

[15] = ATG_M_19_CIS: Attagene CIS-FACTORIAL HepG2 Assay for M19 Transcription Factor (Internal Marker) (AID 2282939); conditions: HepG2 Attagene CIS-FACTORIAL M19 internal marker reporter; actives raise or lower the signal
Outline: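 Background-control endpoint from a multiplexed HepG2 reporter panel. Cells carrying cis-regulated reporter constructs are treated 24 h, then reporter transcripts are amplified, fluorescently labelled and sized by capillary electrophoresis. DMSO defines baseline.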

[16] = ATG_ERE_CIS: Attagene CIS-FACTORIAL HepG2 Assay for Estrogen Response Element (ERE) (AID 2282940); conditions: HepG2 ERE cis-reporter, Attagene RNA transcript; actives raise or lower the signal
Outline: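 Cells used were human hepatoma HepG2, transfected with multiple reporter transcription units under cis-regulatory promoters. Reporter mRNA, read 24 h post-dosing via fluorescent RT-PCR products on capillary electrophoresis, was fitted bidirectionally relative to DMSO.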

[17] = ATG_Ets_CIS: Attagene CIS-FACTORIAL HepG2 Assay for human Erythroblast Transformation Specific (ETS) (AID 2282941); conditions: HepG2 ETS cis-reporter transcription, actives raise or lower the signal
Outline: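 Cis-regulated reporter mRNA induction in HepG2 (transient transfection), 24 h exposure, RT-PCR plus capillary electrophoresis detection; DMSO serves as negative control and baseline.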

[18] = target: Hepatocyte nuclear factor 3-beta (Homo sapiens) (UniProt Q9Y261); test: ATG_FoxA2_CIS: Attagene CIS-FACTORIAL HepG2 Assay for human Forkhead box A2 (FOXA2) (AID 2282942); conditions: HepG2 cis-reporter transcription factor activity, 24 h; actives raise or lower the signal
Hepatocyte nuclear factor 3-beta (Homo sapiens), sequence (Q9Y261 whole entry, looked up): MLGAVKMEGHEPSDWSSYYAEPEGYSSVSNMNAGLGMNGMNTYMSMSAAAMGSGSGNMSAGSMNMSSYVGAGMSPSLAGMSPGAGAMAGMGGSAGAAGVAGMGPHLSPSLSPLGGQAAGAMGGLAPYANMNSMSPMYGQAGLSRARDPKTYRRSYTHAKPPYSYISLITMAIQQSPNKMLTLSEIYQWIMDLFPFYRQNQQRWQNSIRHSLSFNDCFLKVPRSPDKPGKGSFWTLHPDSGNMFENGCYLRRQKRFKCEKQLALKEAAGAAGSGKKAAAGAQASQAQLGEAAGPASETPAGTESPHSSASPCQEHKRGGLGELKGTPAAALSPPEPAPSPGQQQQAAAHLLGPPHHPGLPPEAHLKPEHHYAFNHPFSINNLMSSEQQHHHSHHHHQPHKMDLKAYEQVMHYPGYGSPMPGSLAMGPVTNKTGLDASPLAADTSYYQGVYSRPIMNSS
Outline: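 HepG2 transiently transfected with a multiplexed cis-promoter reporter library read endogenous FOXA2 activity. After 24 h compound exposure, reporter mRNA was quantified by RT-PCR, HpaI digestion and capillary electrophoresis. Bidirectional fit against DMSO.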

[19] = ATG_FoxO_CIS: Attagene CIS-FACTORIAL HepG2 Assay for human Forkhead box O (FoxO) (AID 2282943); conditions: HepG2 Attagene cis-reporter, FoxO element, mRNA; actives raise or lower the signal
Outline: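 Endogenous transcription factor activity read from multiplexed cis-promoter reporter transcripts in transiently transfected HepG2, 24 h after dosing. Reporter RNA measured via RT-PCR plus capillary electrophoresis of FAM-labeled products; gain or loss relative to DMSO.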

[20] = ATG_GATA_CIS: Attagene CIS-FACTORIAL HepG2 Assay for human GATA Binding Protein (AID 2282944); conditions: HepG2 GATA cis-element reporter, Attagene multiplex mRNA; actives raise or lower the signal
Outline: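 Endogenous transcription factor activity was captured through cis-promoter-driven reporters in transfected HepG2 cells. After 24 h exposure, reporter transcripts were quantified by RT-PCR with fluorescent capillary electrophoresis, and responses fitted both directions against DMSO.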

Measured: outcome

CCNc1cccc(C)c1
inactive: all assays above

CN[C@H]1CC[C@@H](c2ccc(Cl)c(Cl)c2)c2ccc(S(N)(=O)=O)cc21
not listed: [10]
inactive: all other assays above

Cc1ccc(C)c(O)c1C
inactive: all assays above
